The source of these data is PubChem BioAssay AID602197 (NMMLSC, 2012).

Some of the results follow. A number with no mark means an inactive call. Activity calls are given as the source filed them. Cut-off read from the data, not from the text of the source: active = response above about 24%; inactive = the rest.

The nature of the assay: yeast V-ATPase proton pumping modulators, confirmation, S. cerevisiae, pH-sensitive GFP, second cherry-pick (AID 602197).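 Note: plate controls were vehicle wells for no effect and positive control wells for full effect.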 The note with it: S. cerevisiae pHLuorin cytosolic pH, V-ATPase proton transport; at 10 µM; hits give high values.
For `CNC(=O)c1csc(Cc2c(Cl)sc3ccc(Cl)cc23)n1`, the response was 2.33%.

For `N#C/C(C(=O)N1CCOCC1)=C1/SC(Cc2ccc(F)cc2)C(=O)N1c1ccccc1` (centres undefined), the response is 5.79%.

For the molecule `Nc1ccc(C(=O)NCc2ccccc2)cc1`, the response was -2.67%.

For the molecule `COC(=O)COc1ccc2c(=O)c(Oc3ccccc3Br)coc2c1`, the response was -1.59%.

Consider `Cc1occc1C(=O)Nc1nnc(C2CCCCC2)s1`, for which the response was 3.1%.

Regarding `O=C(NC1CCN(Cc2ccccc2)CC1)c1cc(Br)c(Br)[nH]1`, the response was 2.14%.

`COc1ccc2nc(N3CCN(C(=O)c4ccc([N+](=O)[O-])o4)CC3)sc2c1`: the response was 36% (active).

For the molecule `O=C(C1=C[C@H](C2CC2)C[C@H](OCc2ccc(CO)cc2)O1)N1CCN(Cc2ccccc2)CC1`, the response is 1.94%.

Take `COc1ccccc1CNC(=O)COC(=O)c1sc(C)nc1C`: the response is 1.62%.

As to `COC(=O)c1c(-c2ccc(C)cc2)csc1N`, the response was 0.92%.

With `Cc1ccc(C(=O)Nc2nc3ccc(Cl)cc3s2)o1`, the response is -0.02%.

For the molecule `Cc1cc(OC(=O)c2ccccc2)c([N+](=O)[O-])c(=O)[nH]1`, the response was 1.38%.

As for `CCCc1cc(=O)[nH]c(SCc2ccc(C#N)cc2)n1`, the response is 1.04%.

For `CCOC(=O)CNC(=O)CSc1nnc(COc2ccc(Cl)cc2)n1CC`, the response is -1.08%.

On to `COc1cc2c(cc1/C=C1/NC(=O)N(c3ccccc3)C1=O)OCO2`, for which the response was -0.72%.

As for `CC1=NOC(=O)/C1=C\c1ccccc1`, the response is 30.5% (active).

Take `COc1ccc(CCN2C(=O)N(c3ccc(OC)cc3)C(=O)C2CC(=O)Nc2ccc(OC)cc2)cc1` (centres undefined): the response is -1%.

Turning to `CCCCNc1ccc(C(=O)Nc2cccc(C)n2)cc1[N+](=O)[O-]`, the response was 2.43%.

In the case of `CC(=O)N1CCC(N(C(=O)Nc2ccc(Cl)cc2)C(C)C)CC1`, the response is 2.59%.

As for `CC1=NN(c2ccc(Cl)c(C(=O)O)c2)C(=O)/C1=C/c1ccc(-c2ccccc2[N+](=O)[O-])o1`, the response is 1.31%.

`COc1ccc(N2CCN(C(=O)/C(C#N)=C/c3ccccc3)CC2)cc1`: the response is -3.48%.

Regarding `CCOC(=O)COc1cc(O)c2c(=O)cc(-c3ccccc3)oc2c1`, the response is -3.04%.

Take `CCC(=O)c1ccc(OCC(=O)Nc2ccc(N3CCCCC3)cc2)cc1`: the response is -1.55%.

For the molecule `COc1ccc(C(=O)N(Cc2ccccc2)c2ccc(C)cc2)cc1S(=O)(=O)N1CCOCC1`, the response is -6.57%.
